Results filed as inconclusive are left out. Activity calls are given as the source filed them. How the source made its calls, unless noted: active means hit-call score of the fitted dose curve at least 0.9, where 1 is the maximum; inactive means score below 0.9.
Columns and labels:
[1] = APR_HepG2_CellCycleArrest_1hr: Apredica 1-hour HepG2 Assay for Cell Cycle Arrest (AID 2282666); conditions: high-content imaging, actives raise or lower the signal
Outline: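 HepG2 cells exposed for 1 h to 0.39–200 uM compound (0.5% DMSO). Fixed, Hoechst-stained nuclei imaged by ArrayScan; DNA content quantified by Cell Cycle analysis; bidirectional fit against DMSO.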

[2] = ACEA_ER_80hr: ACEA Biosciences xCELLigence Real-Time Cell Analysis on Estrogen Receptor Agonism for Proliferation (AID 2282667; active means hit-call score of the fitted dose curve at least 0.9, where 1 is the maximum); conditions: T47D proliferation, impedance (xCELLigence), 80 h
Outline: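 Real-time impedance growth kinetics of human T-47D breast cells read 80 h after dosing, gain-of-signal fitted relative to DMSO. Compounds: 1:4 serial series, top final concentration 100 uM, n = 2.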

[3] = APR_HepG2_CellLoss_1hr: Apredica 1-hour HepG2 Assay for Cell Loss (AID 2282668); conditions: high-content imaging;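 further: curves fitted both ways against DMSO so gain or loss of cells counts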
Outline: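 HepG2 cells were treated for 1 h with compound at 0.39–200 uM, in duplicate, in 0.5% DMSO. After formaldehyde fixation, Hoechst 33342-stained nuclei were imaged on an ArrayScan to count cells. Data were fitted bidirectionally versus DMSO.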

[4] = APR_HepG2_MicrotubuleCSK_1hr: Apredica 1-hour HepG2 Assay for Microtubule CSK Stabilty (AID 2282669); conditions: HepG2 microtubule cytoskeleton imaging, actives raise or lower the signal
Outline: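 HepG2 cells exposed 1 h to 0.39–200 uM compound (0.5% DMSO, duplicates), then formaldehyde-fixed, permeabilized and immunostained for alpha-tubulin with Hoechst nuclei. Imaged by ArrayScan high-content analysis; bidirectional fit versus DMSO.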

[5] = APR_HepG2_NuclearSize_1hr: Apredica 1-hour HepG2 Assay for Nuclear Size (AID 2282670); conditions: high-content imaging, actives raise or lower the signal
Outline: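 HepG2 cells dosed 1 hr with 0.39–200 uM compound (0.5% DMSO), formaldehyde-fixed, Hoechst 33342-stained and imaged at 20x; nuclear diameter from nuclear stain, fitted bidirectionally against DMSO.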

[6] = APR_HepG2_MitoMass_1hr: Apredica 1-hour HepG2 Assay for Mitochondrial Mass (AID 2282674); conditions: high-content imaging, actives raise or lower the signal
Outline: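 HepG2 cells dosed 1 hr with 0.39-200 uM compound (0.5% DMSO), duplicate wells. Mitochondria stained with 250 nM MitoTracker Red CMXRos for 30 min before formaldehyde fixation, imaged at 20x by ArrayScan; bidirectional fit versus DMSO.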

[7] = APR_HepG2_StressKinase_1hr: Apredica 1-hour HepG2 Assay for Stress Kinase (AID 2282906); conditions: HepG2 stress kinase (phospho-c-Jun) imaging, actives raise or lower the signal
Outline: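 HepG2 cells dosed 0.39-200 uM (0.5% DMSO) for 1 h, then formaldehyde-fixed. Stress kinase read by phospho-c-Jun immunofluorescence using high-content imaging; bidirectional fit vs DMSO.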

[8] = APR_HepG2_NuclearSize_24hr: Apredica 24-hour HepG2 Assay for Nuclear Size (AID 2282907); conditions: high-content imaging, actives raise or lower the signal
Outline: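 HepG2 cells exposed 24 h to compounds at 0.39–200 uM (0.5% DMSO), fixed, Hoechst 33342 stained and imaged at 20x; nuclear diameter measured by automated image analysis, fitted bidirectionally against DMSO controls.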

[9] = APR_HepG2_CellLoss_24hr: Apredica 24-hour HepG2 Assay for Cell Loss (AID 2282908); conditions: high-content imaging
Outline: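 HepG2 cells exposed 24 hr to 0.39–200 uM compound in duplicate at 0.5% v/v final DMSO. Cells fixed in 3.7% formaldehyde and Hoechst 33342-stained. Cell number came from nuclear imaging at 20x. Bidirectional fit versus DMSO.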

[10] = APR_HepG2_MicrotubuleCSK_24hr: Apredica 24-hour HepG2 Assay for Microtubule CSK Stabilty (AID 2282909); conditions: HepG2 microtubule cytoskeleton imaging, actives raise or lower the signal
Outline: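 HepG2 cells were treated 24 hr with compound at 0.39–200 uM in duplicate (0.5% DMSO final), then fixed and permeabilized. Alpha-tubulin immunofluorescence was imaged by high-content microscopy, with bidirectional fitting against DMSO and taxol as positive control.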

[11] = APR_HepG2_MitoticArrest_24hr: Apredica 24-hour HepG2 Assay for Mitotic Arrest (AID 2282910); conditions: high-content imaging, actives raise or lower the signal
Outline: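 Compounds are dosed onto HepG2 cells across ten concentrations up to 200 uM for 24 hr. Cells are then fixed in 3.7% formaldehyde, permeabilised, and labelled for phospho-histone H3 and nuclei; images are scored by cell cycle analysis and fitted bidirectionally relative to DMSO.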

[12] = APR_HepG2_MitoMembPot_24hr: Apredica 24-hour HepG2 Assay for Mitochondrial Membrane Potential (AID 2282911); conditions: imaging, actives raise or lower the signal
Outline: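 Mitochondrial membrane potential imaged via MitoTracker Red CMXRos (250 nM, 30 min pre-fixation) in fixed HepG2 cells with Hoechst nuclear identification. Ten concentrations 0.39–200 uM, 24 h treatment, 0.5% DMSO; CCCP as positive control.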

[13] = APR_HepG2_MitoMass_24hr: Apredica 24-hour HepG2 Assay for Mitochondrial Mass (AID 2282912); conditions: high-content imaging, actives raise or lower the signal
Outline: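 HepG2 cells exposed 24 hr to 0.39–200 uM compound, 0.5% v/v DMSO, in duplicate. Stained before fixation with 250 nM MitoTracker Red CMXRos for 30 min, then imaged at 20x with Hoechst nuclei. Fitted in both directions against DMSO.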

[14] = APR_HepG2_CellCycleArrest_72hr: Apredica 72-hour HepG2 Assay for Cell Cycle Arrest (AID 2282914); conditions: high-content imaging, actives raise or lower the signal
Outline: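 Read-out: nuclear DNA content from Hoechst 33342 high-content imaging (20x, six fields/well) after 3.7% formaldehyde fixation, fitted bidirectionally against DMSO. Treatment was 72 h in HepG2, ten concentrations 0.39–200 uM, duplicate, 0.5% DMSO.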

[15] = APR_HepG2_p53Act_1hr: Apredica 1-hour HepG2 Assay for p53 Activation (AID 2282671); conditions: high-content imaging, actives raise or lower the signal
Outline: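 HepG2 cells treated 1 h with compound at 0.39–200 uM (10 concentrations, duplicate) in 0.5% DMSO. Formaldehyde-fixed, permeabilised cells immunostained for p53 with Hoechst 33342; high-content imaging, bidirectional fit versus DMSO.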

[16] = APR_HepG2_MitoMembPot_1hr: Apredica 1-hour HepG2 Assay for Mitochondrial Membrane Potential (AID 2282675); conditions: imaging, actives raise or lower the signal
Outline: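 HepG2 cells dosed 1 hour with 0.39–200 uM compound in duplicate, 0.5% DMSO final. MitoTracker Red CMXRos (250 nM, 30 min) loaded before formaldehyde fixation; fluorescence quantified by high-content imaging, bidirectional fitting versus DMSO.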

[17] = APR_HepG2_CellCycleArrest_24hr: Apredica 24-hour HepG2 Assay for Cell Cycle Arrest (AID 2282905); conditions: imaging, actives raise or lower the signal;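 further: cell cycle arrest scored as ratio of 2N to 4N nuclear DNA content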
Outline: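 Compounds at 0.39–200 uM (0.5% DMSO) for 24 h, then fixed and Hoechst 33342 stained. Cell-cycle analysis of nuclear DNA content by high-content imaging, fitted bidirectionally versus DMSO.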

[18] = APR_HepG2_p53Act_24hr: Apredica 24-hour HepG2 Assay for p53 Activation (AID 2282913); conditions: high-content imaging, actives raise or lower the signal;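 further: p53 protein immunofluorescence averaged per cell in HepG2 with Hoechst nuclei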
Outline: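 Fluorescence imaging of formaldehyde-fixed HepG2 cells labelled for p53 and with Hoechst, 24 h after dosing (0.39–200 uM, duplicate wells, 0.5% v/v DMSO). Signal fitted in both directions relative to DMSO.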

[19] = APR_HepG2_P-H2AX_1hr: Apredica 1-hour HepG2 Assay for H2AX Phosphorylation (AID 2282673); conditions: high-content imaging, actives raise or lower the signal
Outline: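 HepG2 dosed 1 hr at 0.39-200 uM (0.5% DMSO final), duplicate. Fixed in 3.7% formaldehyde, Triton permeabilized, immunostained for phospho-histone H2A.x (1:200) with Hoechst 33342; ArrayScan 20x imaging, bidirectional fit vs DMSO.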

[20] = APR_HepG2_MitoticArrest_1hr: Apredica 1-hour HepG2 Assay for Mitotic Arrest (AID 2282672); conditions: high-content imaging, actives raise or lower the signal
Outline: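 HepG2 cells exposed 1 hr to compounds at 0.39–200 uM (0.5% v/v DMSO final), then fixed in 3.7% formaldehyde and immunostained for phospho-histone H3 with Hoechst 33342. Mitotic arrest scored by automated fluorescence imaging, fitted bidirectionally versus DMSO.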

Measured: AC50

Cc1nc(N(C)C)nc(OC(=O)N(C)C)c1C
not listed: [15] | [16] | [17] | [18] | [19] | [20]
inactive: all other assays above

CCNP(=S)(OC)O/C(C)=C/C(=O)OC(C)C (stereo unspecified)
not listed: [19] | [20]
inactive: all other assays above

CC1(C)C(C=C(Cl)Cl)C1C(=O)OC(C#N)c1cccc(Oc2ccccc2)c1 (stereo unspecified)
not listed: [17] | [20]
inactive: all other assays above

C=CCOC(=O)C(C)(C)OC(=O)c1cc(-n2c(=O)cc(C(F)(F)F)n(C)c2=O)ccc1Cl
not listed: [4] | [16] | [20]
inactive: all other assays above

CC1(C)CON(Cc2ccccc2Cl)C1=O
not listed: [17] | [19] | [20]
inactive: all other assays above

O=P(O)(O)CCCl
active: [1] 71.3 nM
not listed: [16] | [17]
inactive: all other assays above

Nc1c(Cl)c(Cl)nc(C(=O)O)c1Cl
not listed: [4] | [16] | [19] | [20]
inactive: all other assays above

Clc1nc(Cl)nc(Nc2ccccc2Cl)n1
not listed: [4] | [20]
inactive: all other assays above

From PubChem BioAssay (EPA / NIEHS)
